Measurements reported in paper PMC11995724, “Antibiotic target discovery by integrated phenotypic and activity-based profiling of electrophilic fragments” (Cell chemical biology, 2025).
The whole screen tested about 3,200 compounds, of which about 110 (3.4%) showed an effect of 50% or more. For the sample, strong results were picked, then their nearest neighbours and some compounds at random.

System: T1, V. cholerae SAD30
T1 construct: SAD30
Set-up: species or system S. aureus MSSA476 (TSB) or V. cholerae SAD30 (LB); 384-well bacterial growth screen at 25 uM, OD600 relative to DMSO control
Settings: relative growth, OD600, LB; 25 µM; inhibitor

SMILES | % of control remaining [%]
COc1ccc([N+](=O)[O-])cc1NC(=O)CCl [4-P17, 2-chloro-N-(2-methoxy-5-nitrophenyl)acetamide] | 111.969
NC(=O)CCc1ccc(C(=O)CCl)cc1 [10-I03, 3-[4-(2-chloroacetyl)phenyl]propanamide] | 70.7578
O=C(CCl)Cc1c(F)cccc1F [10-O15, 1-chloro-3-(2,6-difluorophenyl)propan-2-one] | 99.7467
CCS(=O)(=O)N1CCc2cc(C(=O)CCl)ccc21 [10-E18, 2-chloro-1-[1-(ethanesulfonyl)-2,3-dihydro-1H-indol-5-yl]ethan-1-one] | 27.8979
Cc1ccc(-n2c(C)cc(C(=O)CCl)c2C)cc1C [10-B14, 2-chloro-1-[1-(3,4-dimethylphenyl)-2,5-dimethyl-1H-pyrrol-3-yl]ethan-1-one] | 97.5648
O=C(CCl)c1ccc2[nH]c(=O)[nH]c2c1 [10-I14, 5-(2-chloroacetyl)-2,3-dihydro-1H-1,3-benzodiazol-2-one] | 105.513
N#CC(=Cc1cc2ccccc2o1)C(=O)NCc1ccco1 [9-O08, 3-(1-benzofuran-2-yl)-2-cyano-N-[(furan-2-yl)methyl]prop-2-enamide] | 80.4215
COc1ccc(Cc2cnc(NC(=O)CCl)s2)cc1 [4-F17, 2-chloro-N-{5-[(4-methoxyphenyl)methyl]-1,3-thiazol-2-yl}acetamide] | 111.451
COc1ccc(Cl)cc1CNC(=O)CCl [6-A16, 2-chloro-N-[(5-chloro-2-methoxyphenyl)methyl]acetamide] | 95.2507
CSc1cc(C(=O)CCl)ccc1NC(C)=O [10-H08, N-[4-(2-chloroacetyl)-2-(methylsulfanyl)phenyl]acetamide] | 25.2484
O=C(CCl)COc1ccc(Cl)cc1 [10-M17, 1-chloro-3-(4-chlorophenoxy)propan-2-one] | 11.6891
O=C(CCl)Nc1c(Cl)cc(Cl)cc1Cl [5-B16, 2-chloro-N-(2,4,6-trichlorophenyl)acetamide] | 98.3503
O=C(CCl)Cc1ccc(F)cc1F [10-G17, 1-chloro-3-(2,4-difluorophenyl)propan-2-one] | 31.4826
Cl.O=C(CCl)c1ccncc1F [10-I09, 2-chloro-1-(3-fluoropyridin-4-yl)ethan-1-one hydrochloride] | 0
C=CC(=O)NCC(=O)c1scc(C)c1Cl [1-D16, N-[2-(3-chloro-4-methylthiophen-2-yl)-2-oxoethyl]prop-2-enamide] | 44.1609
COc1ccc(CCN2C(=O)C=CC2=O)cc1 [10-A05, 1-[2-(4-methoxyphenyl)ethyl]-2,5-dihydro-1H-pyrrole-2,5-dione] | 35.8465
O=C(CCl)N1N=C(c2ccc(Cl)cc2)CC1c1ccco1 (stereo not drawn) [5-L04, 2-chloro-1-[3-(4-chlorophenyl)-5-(furan-2-yl)-4,5-dihydro-1H-pyrazol-1-yl]ethan-1-one] | 105.748
Cl.O=C(CCl)c1ccncc1 [10-M09, 2-chloro-1-(pyridin-4-yl)ethan-1-one hydrochloride] | -0.1559
CC(Cl)C(=O)N1CCN(C(=O)Cc2cccc(Cl)c2)C(C)C1 (stereo not drawn) [7-E20, 2-chloro-1-{4-[2-(3-chlorophenyl)acetyl]-3-methylpiperazin-1-yl}propan-1-one] | 74.6737
COCCn1c(C)cc(C(=O)CCl)c1C [10-D13, 2-chloro-1-[1-(2-methoxyethyl)-2,5-dimethyl-1H-pyrrol-3-yl]ethan-1-one] | 99.9026
C=CC(=O)NCc1cnc(-c2ccc(C(F)(F)F)cc2)s1 [1-C13, N-({2-[4-(trifluoromethyl)phenyl]-1,3-thiazol-5-yl}methyl)prop-2-enamide] | 68.9088
C=CC(=O)Nc1ccccc1Sc1nncs1 [1-G04, N-[2-(1,3,4-thiadiazol-2-ylsulfanyl)phenyl]prop-2-enamide] | 100.149
C=CC(=O)Nc1cc(C)nn1-c1ccccc1F [2-C15, N-[1-(2-fluorophenyl)-3-methyl-1H-pyrazol-5-yl]prop-2-enamide] | 95.1365
CCc1cccc(CC)c1NC(=O)CCl [4-F10, 2-chloro-N-(2,6-diethylphenyl)acetamide] | 103.86

SMILES | % of control remaining [%]
Cc1cc(C(=O)CCl)c(C)n1-c1ccccn1 [10-C16, 2-chloro-1-[2,5-dimethyl-1-(pyridin-2-yl)-1H-pyrrol-3-yl]ethan-1-one] | 41.1455
O=C(CCl)NC(c1ccccc1)C1CCCCC1 (centres unmarked) [6-E12, 2-chloro-N-[cyclohexyl(phenyl)methyl]acetamide] | 79.0217
O=C(CCl)c1cn(-c2cccc(C(F)(F)F)c2)nn1 [10-C09, 2-chloro-1-{1-[3-(trifluoromethyl)phenyl]-1H-1,2,3-triazol-4-yl}ethan-1-one] | 24.9367
C=CC(=O)N1CCOCC1c1noc(C)n1 (centres unmarked) [3-O11, 1-[3-(5-methyl-1,2,4-oxadiazol-3-yl)morpholin-4-yl]prop-2-en-1-one] | 103.029
CCOc1ccc2nc(NC(=O)CCl)sc2c1 [4-L10, 2-chloro-N-(6-ethoxy-1,3-benzothiazol-2-yl)acetamide] | 94.3714
CCOc1ccc(-n2c(C)cc(C(=O)CCl)c2C)cc1 [10-K08, 2-chloro-1-[1-(4-ethoxyphenyl)-2,5-dimethyl-1H-pyrrol-3-yl]ethan-1-one] | 98.9675
O=C(CCl)NCCS(=O)(=O)N1CCc2ccccc21 [6-H04, 2-chloro-N-[2-(2,3-dihydro-1H-indole-1-sulfonyl)ethyl]acetamide] | 103.138
Cc1c(Cl)cccc1N1C(=O)C=CC1=O [10-B17, 1-(3-chloro-2-methylphenyl)-2,5-dihydro-1H-pyrrole-2,5-dione] | 23.3781
C=CC(=O)N(Cc1ccc(Cl)cc1Cl)CC1CCC(O)C1 (centres unmarked) [1-B04, N-[(2,4-dichlorophenyl)methyl]-N-[(3-hydroxycyclopentyl)methyl]prop-2-enamide] | 107.949
COc1ccccc1CN(C)C(=O)CCl [6-C09, 2-chloro-N-[(2-methoxyphenyl)methyl]-N-methylacetamide] | 89.7905
Cc1cccc(-n2c(C)cc(C(=O)CCl)c2C)c1 [10-A22, 2-chloro-1-[2,5-dimethyl-1-(3-methylphenyl)-1H-pyrrol-3-yl]ethan-1-one] | 108.163
CN1C=C(C(F)(F)F)C=CC1=C(C#N)C(=O)Nc1ccccc1F [8-H20, 2-cyano-N-(2-fluorophenyl)-2-[1-methyl-5-(trifluoromethyl)-1,2-dihydropyridin-2-ylidene]acetamide] | 66.9613
COc1ccc(NC(=O)CCl)c([N+](=O)[O-])c1 [4-I21, 2-chloro-N-(4-methoxy-2-nitrophenyl)acetamide] | 107.311
N#CC(=Cc1ccc2ccccc2c1)C(=O)NC(N)=O [9-K10, {2-cyano-2-[(naphthalen-2-yl)methylidene]acetyl}urea] | 87.0836
O=C(CCl)NC(c1ccccc1)C1CCCC1 (stereo not drawn) [6-O18, 2-chloro-N-[cyclopentyl(phenyl)methyl]acetamide] | 92.0656
Cc1nn(CCC(=O)N2CCSSCC2)c(C)c1[N+](=O)[O-] [10-J05, 3-(3,5-dimethyl-4-nitro-1H-pyrazol-1-yl)-1-(1,2,5-dithiazepan-5-yl)propan-1-one] | 92.1099
CC(Cl)C(=O)NC(C)(C)c1ccc(F)cc1F (centres unmarked) [6-E21, 2-chloro-N-[2-(2,4-difluorophenyl)propan-2-yl]propanamide] | 92.9756
CCc1ccc(CC)c(C(=O)CCl)c1 [10-H14, 2-chloro-1-(2,5-diethylphenyl)ethan-1-one] | 95.8504
O=C(CCl)Nc1cc(C(F)(F)F)ccc1Cl [4-J04, 2-chloro-N-[2-chloro-5-(trifluoromethyl)phenyl]acetamide] | 111.106
CC(Cl)C(=O)NCCc1ccc(F)cc1 (stereo not drawn) [6-F06, 2-chloro-N-[2-(4-fluorophenyl)ethyl]propanamide] | 86.757
CC(C#N)CSc1ccccc1NC(=O)CCl (centres unmarked) [6-K16, 2-chloro-N-{2-[(2-cyano-2-methylethyl)sulfanyl]phenyl}acetamide] | 86.757
N#CC(=Cc1ccsc1)C(=O)Nc1ccccc1Cl [9-O05, N-(2-chlorophenyl)-2-cyano-3-(thiophen-3-yl)prop-2-enamide] | 98.9123
COc1cc([N+](=O)[O-])ccc1NC(=O)CCl [4-O07, 2-chloro-N-(2-methoxy-4-nitrophenyl)acetamide] | 100.582
